Measurements: ChEMBL document CHEMBL4513141, “CO-ADD screening of NIH (USA) - Clinical Collection” (2021)
Entries with a potency or affinity are not part of this list.

Columns and labels:
Klebsiella pneumoniae = details: Concentration 20 uM; ASSAY_TEST Inhibition of Bacterial Growth; detection method Absorption (OD600); MEDIA CAMHB; plate type 384well; NBS; CORNING #3640; time 18 hr
Candida albicans = details: 20 µM
Cryptococcus neoformans = details: Concentration 20 uM; ASSAY_TEST Inhibition of Fungal Growth; detection method Resazurin; Absorption (OD600-OD570); plate type 384well; NBS; CORNING #3640

Compound	Inhibition (Klebsiella pneumoniae) [%]	Inhibition (Candida albicans) [%]	Inhibition (Cryptococcus neoformans) [%]
COc1cc(C(=O)NC2CCCNC2)cc(OC)c1OC (configuration not stated) [TROXIPIDE]	14.93	5.32	0.51
C[C@]12C=CC(=O)C=C1CC[C@@H]1[C@@H]2[C@@H](O)C[C@@]2(C)[C@H]1CC[C@]2(O)C(=O)CO [PREDNISOLONE]	15.03	1.1	-7.92
CCCOc1ccc(C(=O)OCCN(CC)CC)cc1N.Cl [PROPARACAINE HYDROCHLORIDE]	1.6	0.55	2.64
CC=CC(=O)N(CC)c1ccccc1C	0.87	0.3	-7.28
CCCCC1=NC2(CCCC2)C(=O)N1Cc1ccc(-c2ccccc2-c2nnn[nH]2)cc1 [IRBESARTAN]	7.4	-0.2	0.28
Nc1nc(Cl)nc2c1ncn2[C@H]1C[C@H](O)[C@@H](CO)O1 [CLADRIBINE]	16.3	1.93	-8.92
C=CCc1ccc(O)c(-c2ccc(O)c(CC=C)c2)c1 [HONOKIOL]	7.54	3.92	0.25
CNCCC=C1c2ccccc2CCc2ccccc21.Cl [NORTRIPTYLINE HYDROCHLORIDE]	11.74	1.73	-10.6
CC[C@H](C)C(=O)O[C@H]1C[C@@H](C)C=C2C=C[C@H](C)[C@H](CC[C@@H]3C[C@@H](O)CC(=O)O3)[C@H]21 [LOVASTATIN]	12.43	17.1	-5.68
